Reference: PubChem BioAssay AID1159580 (chemical genetic matrix, 2015)
Values joined by “and” are separate entries in the source; they are usually repeats but may differ in a detail not shown here. Equal entries are not always repeated. In all, about 5,500 compounds went through this assay and about 2,000 (36%) were called active. About 18% were inconclusive and are not listed. Rule as the data show it: active = normalized growth mostly below about 0.91 (no sharp cut-off); inconclusive = no clear call, values can overlap the other calls; inactive = mostly above about 0.92. The list shows a part of the results.

Assay: chemical genetic growth profiling, strain panel (AID 1159580);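 also: tested at 20 µM; growth read once vehicle control cultures reached saturation at 30 °C; 1 = growth at the plate median or of vehicle wells; lower values mean less growth of the strain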
Settings: growth OD

Measured: normalized growth

O=C(O)c1cc(=O)c2c(Cl)cc(Cl)cc2[nH]1
inactive: S. cerevisiae deletion strains, locus YJL187C, strain SWE1, active compounds read low 1.02 | S. cerevisiae deletion strains, locus YJR043C, strain POL32, active compounds read low 1 | S. cerevisiae deletion strains, locus YJR075W, strain HOC1, active compounds read low 0.985 | S. cerevisiae deletion strains, locus YKL009W, strain mrt4, active compounds read low 1 | S. cerevisiae deletion strains, locus YKL068W, active compounds read low 1 | S. cerevisiae deletion strains, locus YKL085W, strain MDH1 (second series), active compounds read low 1.01 | S. cerevisiae deletion strains, locus YKL085W, strain MDH1, active compounds read low 1.01 | S. cerevisiae deletion strains, locus YKL160W, strain elf1, active compounds read low 1.01 | S. cerevisiae deletion strains, locus YKL190W, strain CNB1, active compounds read low 1 | S. cerevisiae deletion strains, locus YKR001C, strain vps1, active compounds read low 1.05 | S. cerevisiae deletion strains, locus YKR026C, strain gcn3, active compounds read low 1.02 | S. cerevisiae deletion strains, locus YKR091W, strain srl3, active compounds read low 1.01 | S. cerevisiae deletion strains, locus YLL001W, strain dnm1, active compounds read low 1.03 | S. cerevisiae deletion strains, locus YLL026W, active compounds read low 1.01 | S. cerevisiae deletion strains, locus YLL041C, strain sdh2, active compounds read low 1.01 | S. cerevisiae deletion strains, locus YLR027C, strain aat2, active compounds read low 1.01 | S. cerevisiae deletion strains, locus YLR039C, strain RIC1, active compounds read low 1.04 | S. cerevisiae deletion strains, locus YLR058C, strain SHM2, active compounds read low 1.01 | S. cerevisiae deletion strains, locus YLR102C, strain apc9, active compounds read low 1.01 | S. cerevisiae deletion strains, locus YLR221C, strain rsa3, active compounds read low 1.02 | S. cerevisiae deletion strains, locus YLR258W, strain gsy2, active compounds read low 1.02 | S. cerevisiae deletion strains, locus YLR262C, strain YPT6 (second series), active compounds read low 1.01 | S. cerevisiae deletion strains, locus YLR262C, strain YPT6, active compounds read low 1.03 | S. cerevisiae deletion strains, locus YLR268W, strain sec22, active compounds read low 1.03 | S. cerevisiae deletion strains, locus YLR320W, strain mms22, active compounds read low 1.03 | S. cerevisiae deletion strains, locus YLR330W, strain CHS5, active compounds read low 1.01 | S. cerevisiae deletion strains, locus YLR342W, strain FKS1 (second series), active compounds read low 1.02 | S. cerevisiae deletion strains, locus YLR342W, strain FKS1, active compounds read low 1.02 | S. cerevisiae deletion strains, locus YLR357W, strain rsc2, active compounds read low 1 | S. cerevisiae deletion strains, locus YLR370C, strain arc18, active compounds read low 1.02 | S. cerevisiae deletion strains, locus YLR371W, strain rom2, active compounds read low 1 | S. cerevisiae deletion strains, locus YLR384C, strain iki3, active compounds read low 1.01 | S. cerevisiae deletion strains, locus YLR418C, strain cdc73, active compounds read low 1.05 | S. cerevisiae deletion strains, locus YML016C, strain PPZ1, active compounds read low 1.01 | S. cerevisiae deletion strains, locus YML032C, strain rad52, active compounds read low 1.01 | S. cerevisiae deletion strains, locus YML120C, strain ndi1, active compounds read low 1.02 | S. cerevisiae deletion strains, locus YML124C, strain tub3, active compounds read low 1.01 | S. cerevisiae deletion strains, locus YMR058W, strain fet3, active compounds read low 1.01 | S. cerevisiae deletion strains, locus YMR078C, strain ctf18, active compounds read low 1.03 | S. cerevisiae deletion strains, locus YMR125W, strain sto1, active compounds read low 1 | S. cerevisiae deletion strains, locus YMR129W, active compounds read low 1.01 | S. cerevisiae deletion strains, locus YMR205C, strain PFK2, active compounds read low 1.01 | S. cerevisiae deletion strains, locus YMR223W, strain ubp8, active compounds read low 1.03 | S. cerevisiae deletion strains, locus YMR231W, strain pep5, active compounds read low 1.01 | S. cerevisiae deletion strains, locus YMR263W, strain SAP30, active compounds read low 1 | S. cerevisiae deletion strains, locus YMR307W, strain GAS1, active compounds read low 1.04 | S. cerevisiae deletion strains, locus YNL067W, strain RPL9B, active compounds read low 0.997 | S. cerevisiae deletion strains, locus YNL071W, strain lat1, active compounds read low 1.02 | S. cerevisiae deletion strains, locus YNL153C, strain GIM3, active compounds read low 1 | S. cerevisiae deletion strains, locus YNL175C, strain NOP13, active compounds read low 0.996 | S. cerevisiae deletion strains, locus YNL197C, strain WHI3, active compounds read low 1.01 | S. cerevisiae deletion strains, locus YNL209W, strain ssb2, active compounds read low 1 | S. cerevisiae deletion strains, locus YNL224C, strain SQS1, active compounds read low 0.995 | S. cerevisiae deletion strains, locus YNL233W, strain BNI4, active compounds read low 1 | S. cerevisiae deletion strains, locus YNL248C, strain rpa49, active compounds read low 1.01 | S. cerevisiae deletion strains, locus YNL250W, strain rad50, active compounds read low 1.03 | S. cerevisiae deletion strains, locus YNL271C, strain bni1, active compounds read low 1.02 | S. cerevisiae deletion strains, locus YNL298W, strain CLA4, active compounds read low 1.01 | S. cerevisiae deletion strains, locus YNL307C, strain MCK1, active compounds read low 1.02 | S. cerevisiae deletion strains, locus YNL322C, strain KRE1 (second series), active compounds read low 1.02 | S. cerevisiae deletion strains, locus YNL322C, strain KRE1, active compounds read low 0.993 and 1 | S. cerevisiae deletion strains, locus YNR049C, strain mso1, active compounds read low 1.01 | S. cerevisiae deletion strains, locus YNR052C, strain pop2, active compounds read low 1.02 | S. cerevisiae deletion strains, locus YOL006C, strain TOP1, active compounds read low 0.999 | S. cerevisiae deletion strains, locus YOL012C, strain htz1 1.91 | S. cerevisiae deletion strains, locus YOL147C, strain pex11, active compounds read low 1.02 | S. cerevisiae deletion strains, locus YOR001W, strain rrp6, active compounds read low 1.01 | S. cerevisiae deletion strains, locus YOR061W, strain CKA2, active compounds read low 1.02 | S. cerevisiae deletion strains, locus YOR069W, strain VPS5, active compounds read low 1.01 | S. cerevisiae deletion strains, locus YOR070C, strain gyp1, active compounds read low 1.01 | S. cerevisiae deletion strains, locus YOR080W, strain dia2, active compounds read low 1.02 | S. cerevisiae deletion strains, locus YOR083W, strain WHI5 (second series), active compounds read low 0.994 | S. cerevisiae deletion strains, locus YOR083W, strain WHI5, active compounds read low 1.02 | S. cerevisiae deletion strains, locus YOR106W, strain vam3, active compounds read low 1.01 | S. cerevisiae deletion strains, locus YOR136W, strain idh2, active compounds read low 1.02 | S. cerevisiae deletion strains, locus YOR144C, strain elg1, active compounds read low 1.01 | S. cerevisiae deletion strains, locus YOR184W, strain ser1, active compounds read low 1.02 | S. cerevisiae deletion strains, locus YOR265W, strain rbl2, active compounds read low 1.01 | S. cerevisiae deletion strains, locus YOR270C, strain vph1, active compounds read low 1.03 | S. cerevisiae deletion strains, locus YOR290C, strain snf2, active compounds read low 0.991 | S. cerevisiae deletion strains, locus YOR316C, strain cot1, active compounds read low 1.01 | S. cerevisiae deletion strains, locus YPL051W, strain arl3, active compounds read low 1.01 | S. cerevisiae deletion strains, locus YPL055C, strain LGE1, active compounds read low 0.992 | S. cerevisiae deletion strains, locus YPL078C, strain atp4, active compounds read low 1.01 | S. cerevisiae deletion strains, locus YPL106C, strain sse1, active compounds read low 0.999 | S. cerevisiae deletion strains, locus YPL240C, strain hsp82, active compounds read low 1.02 | S. cerevisiae deletion strains, locus YPL241C, strain CIN2, active compounds read low 1 | S. cerevisiae deletion strains, locus YPR119W, strain clb2, active compounds read low 1.01 | S. cerevisiae deletion strains, locus YPR141C, strain kar3, active compounds read low 1.01 | S. cerevisiae deletion strains, locus YPR163C, strain tif3, active compounds read low 1.02 | S. cerevisiae deletion strains, locus YPR167C, strain met16, active compounds read low 1.02 | S. cerevisiae deletion strains, strain wtn01, active compounds read low 1.02 | S. cerevisiae strains, strain wild type, active compounds read low 1
